F508del corr: F508del CFTR correction, initial screen, CFBE line, single point | AID 720511, 2013 | CFBE cells, YFP halide quenching; stimulated with forskolin plus potentiator P3; % fluorescence drop versus neutral controls | activity (quench increase), % at 7.58 µM | 350,000 tested, 0.36% active;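 active = mean added fluorescence quench of at least 8% versus neutral control, with both replicates also reaching 8%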;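 note: cells transiently co-express mutant CFTR-F508del with the halide-sensitive YFP; corrector assay measuring rescue of mutant channel to the surface after 24 h compound exposure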
Env fusion inh: inhibitors of HIV-1 Env-driven cell-cell fusion, primary screen, HeLa-JRFL effector, CEM21 target cells, luciferase | inhibition, % at 12.3 µM | 360,000 tested, 1.1% active | AID 651610, 2012;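 active = mean replicate inhibition score of at least 50 and every replicate individually at or above 50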
EWS-Fli block: EWS/Fli-driven NR0B1 reporter inhibitors, primary screen, A673 cells, NR0B1 luciferase, luminescence, MLPCN library; viability-normalised; inhibition, % at 12.6 µM; 350,000 tested, 0.67% active; AID 651661, 2012;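 active = mean inhibition of at least 50% after viability correction, with every replicate also passing that limit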;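 note: firefly luciferase signal divided by Alamar Blue viability fluorescence both relative to DMSO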
PAX8 reporter: inhibitors of PAX8-driven TPO luciferase reporter, primary screen, RMG-I cells, single concentration. SteadyGlo, 24 h. inhibition, % at 12.6 µM. 360,000 tested, 1.2% active;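 active = mean replicate inhibition at least 60% with every replicate also reaching 60%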;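 note: luciferase light reporting Pax8 driven TPO promoter activity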
GAA850 FXN act: FXN promoter activators, primary screen, cell-based, luciferase luminescence, HEK293 lucGAA850. HEK293 lucGAA850 FXN promoter luciferase reporter, 24 h; percent of 10 µM SAHA response. activation, % at 6 µM. 360,000 tested, 0.56% active;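 active = activation above the average of all compounds screened plus 3 SD, cutoff fixed separately per campaign, cut at about 7.5% in these data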
GAA30 FXN cntr: GAA30 FXN promoter activators, confirmation, counter-screen for GAA850 frataxin promoter activator project, cell-based, luminescence, HEK293, lucGAA30, triplicate | shares compounds with GAA850 FXN act | HEK293 lucGAA30 FXN promoter luciferase, 24 h; DMSO = 0%, 5 µM ipriflavone = 100% | activation, % at 6 µM | 1,900 tested, 66% active;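 active = mean activation above the mean of solvent-only control wells plus 3 SD, cut at about 22% in these data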;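 note: counterscreen of GAA850 promoter hits where activity marks nonselective or luminescence artifacts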
FXN GAA850 conf: FXN GAA850 promoter activators in reporter cells, confirmation, cell-based, luminescence, HEK293 lucGAA850, triplicate | shares compounds with GAA850 FXN act | HEK293 lucGAA850 FXN promoter luciferase reporter, 24 h; 100% = activation by SAHA | activation, % at 6 µM | 1,900 tested, 86% active;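 active = mean activation above a set limit taken from the primary screen, cut at about 8% in these data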
Numbers stand for hits; - = inactive; ? = inconclusive; . = not tested or not shown. Rows were chosen to be rich in hits. Some 2.5% of all compounds tested hit in one or more screens of this group.

SMILES | F508del corr | Env fusion inh | EWS-Fli block | PAX8 reporter | GAA850 FXN act | GAA30 FXN cntr | FXN GAA850 conf
Cc1sc(NC(=O)c2ccccc2)c(C#N)c1-c1ccccc1 | . | . | . | . | 10.8 | 111.4 | 38.0
Cc1ccccc1-c1ccc([C@H]2[C@@H](CO)N3CCCCN(C(=O)CN4CCOCC4)C[C@H]23)cc1 | - | . | - | - | . | . | .
Cc1ccc(S(=O)(=O)Nc2ccc3c(c2)C(=O)N([C@H](C)CO)C[C@H](C)[C@H](CN(C)Cc2ccc(C(=O)O)cc2)OCCCC[C@@H](C)O3)cc1 | - | - | - | - | . | . | .
CCN(CC(=O)Nc1c(F)cccc1F)C(=O)c1ccc(N2CCCC2)c([N+](=O)[O-])c1 | - | . | - | - | - | . | .
CCOC(=O)c1oc2cccc(O)c2c1C | . | - | . | . | - | . | .
N#C/C(=C\c1cccc(Oc2ccc(C(F)(F)F)cc2[N+](=O)[O-])c1)c1nc2ccccc2[nH]1 | . | . | . | . | 8.0 | 22.7 | 7.9
COc1ccc(/C=C2\N=C(c3ccccc3)N(c3ccc(C(=O)O)cc3)C2=O)cc1OC | - | - | - | - | 9.3 | 41.3 | 22.8
Fc1ccc(-c2cn3cc(C(F)(F)F)cc(Cl)c3n2)cc1 | . | - | . | - | 8.8 | 97.4 | 35.0
COc1cccc(C2=CC(c3ccc(N(C)C)cc3)n3nnnc3N2)c1 (centres undefined) | . | - | . | . | - | . | .
Cc1c(C(=O)Nc2cccnc2Cl)oc2ccccc12 | - | - | - | - | 7.8 | 128.4 | 42.0
C[C@@H]1CN([C@@H](C)CO)C(=O)Cc2cc(NC(=O)Nc3ccccc3)ccc2O[C@@H]1CN(C)Cc1ccc(Cl)c(Cl)c1 | - | - | - | ? | . | . | .
Fc1ccc(-c2csc3ncnc(Nc4ccc(N5CCOCC5)cc4)c23)cc1 | . | ? | . | . | 11.6 | - | 11.3
Cc1cccc(/C=N\Nc2cn[nH]c(=O)c2Cl)c1 | . | 72.7 | . | . | 21.9 | 65.7 | 24.2
COc1cccc(-c2cnc3c(c2)C(=O)N([C@@H](C)CO)C[C@@H](C)[C@H](CN(C)CC2CCCC2)O3)c1 | - | - | - | - | . | . | .
Clc1ccc2c(N/N=C/c3ccc(Br)cc3)ccnc2c1 | . | - | - | - | - | . | .
O=C(CCCN1C(=O)c2ccccc2C1=O)Nc1c(C(=O)C2CC2)oc2ccccc12 | - | - | - | - | 17.3 | 27.8 | 8.6
O=C(C1COc2ccccc2O1)N1CCc2ccccc21 (centres undefined) | . | . | . | . | 8.0 | 72.7 | 31.6
Cc1noc(C)c1NC(=O)N[C@H]1C=C[C@H](CC(=O)NCCCN(C)C)O[C@H]1CO | - | . | . | . | . | . | .
CCN(Cc1ccc(OC)c(F)c1)C(=O)c1cc2ccccc2o1 | - | - | - | - | 8.5 | 34.5 | 17.5
Clc1ccc(-c2c[n+](Cc3ccc(Cl)cc3Cl)c3n2CCCCC3)cc1 | ? | - | - | - | - | . | .
C[C@@H]1CN([C@H](C)CO)C(=O)c2cc(C#Cc3ccccc3)cnc2O[C@@H]1CN(C)C(=O)CN(C)C | - | - | - | . | . | . | .
O=[N+]([O-])c1nn(-c2ccc3c(c2)OCCO3)n(O)c1=NCc1ccc(F)cc1Cl | - | - | - | - | 9.8 | 91.2 | 29.6
O=S(=O)(c1ccc(F)c(F)c1)N1CCCc2ccccc21 | - | - | - | - | - | . | .
Nc1ccc(-c2nc3ncccc3o2)c(Cl)c1 | - | - | - | - | 8.7 | 108.2 | 41.4
C[C@@H]1CCCCO[C@@H](CN(C)Cc2ccc(C(=O)O)cc2)[C@@H](C)CN([C@@H](C)CO)C(=O)c2cc(NC(=O)c3ccncc3)ccc2O1 | - | - | - | - | . | . | .
O=C(N(Cc1ccccc1)c1ccccn1)C12CC3CC(CC(C3)C1)C2 | . | 122.1 | . | . | 10.6 | 30.7 | 11.3
C[C@@H]1CN([C@H](C)CO)C(=O)c2cc(C#CC3(O)CCCC3)cnc2O[C@@H]1CN(C)C(=O)C1CCC1 | - | - | - | - | . | . | .
O=C1CSc2ccc(C(=O)NCCC3=CCCCC3)cc2N1 | . | - | . | . | 7.8 | 76.5 | 24.0
